Records with an inconclusive call do not appear. Calls of active or inactive are those of the source. Unless noted, no rule for the calls is given here.

The nature of test [1]: qHTS profiling of the MIPE4 collection as inhibitors of Plasmodium falciparum (DD2) proliferation (AID 743345). The note with it: P. falciparum Dd2 in erythrocytes, SYBR Green DNA, 72 h; at 28.5 µM (top of the series) unless noted. The procedure, abridged: (§1)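 Parasite DNA was quantified by SYBR Green I fluorescence (ex 485, em 535 nm) after overnight lysis in saponin/Triton buffer at room temperature. Cultures at 0.3% parasitemia and 2.5% hematocrit were first exposed to compound for 72 h at 37 C; signals were normalised to artemisinin (0.29 uM) and vehicle wells.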
A general note: In qHTS, concentration-response curves come from the screen itself.

Test [2] in a line: qHTS profiling of the MIPE4 collection as inhibitors of Plasmodium falciparum (DD2) proliferation (Rep 2) (AID 743346). The note with it: P. falciparum Dd2 in erythrocytes, SYBR Green DNA, 72 h; at 28.5 µM (top of the series) unless noted. The procedure, abridged:
as §1

Test [3] is described as follows: High-throughput drug toxicity screening in the BPDCN cell line Gen2.2 (AID 1224824).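 Also: cells exposed to compounds for 48 h before reading.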 The note with it: Gen2.2 BPDCN cells; at 45.8 µM (top of the series) unless noted. The procedure, abridged: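 Gen2.2 cells (500/well) in phenol red-free RPMI with 10% FBS were exposed to compounds for 48 h at 37 °C, 5% CO2. Viability was read by CellTiter-Glo luminescence and normalized to DMSO (100%) and 9.2 uM bortezomib (0%).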

The nature of test [4]: High-throughput drug toxicity screening in the BPDCN cell line Cal-1 (AID 1224825). The note with it: Cal-1 BPDCN cell viability, qHTS; at 45.8 µM (top of the series) unless noted. The procedure, abridged: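 Viability of the BPDCN line Cal-1 is measured as ATP-based luminescence (CellTiter-Glo) following 48 h incubation with compounds. Percent activity uses DMSO-treated wells as 100% and 9.2 uM bortezomib as 0%.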

Test [5] in a line: qHTS assay for measurement of the activity of small molecule inhibitors on Zika virus induced Caspase-3 activity in human iPSC derived neural progenitor cells (hNPCs) (AID 1224857; active = well fitted inhibition curve with a large enough effect; also: % of control where 0% means no effect; nearly all actives have a fitted effect of over 65% in size). The procedure, abridged:
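Human iPSC-derived neural progenitor cells pretreated 1 hr with compounds, then infected with Zika virus (2 FFU/cell) for 6 hours at 37 C. Caspase-3/7 measured by Caspase-Glo luminescence; % inhibition calculated from induction scaled to uninfected (0%) and infected (100%) wells.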

Test [6] in a line: qHTS Screen of the MIPE 4.0 Collection Against Ewings Sarcoma (RDES) (AID 1259252; active = well fitted inhibition curve with a large enough effect; also: nearly all actives have a fitted effect of over 35% in size; also: potency is read from the fitted curve at half-maximal effect). The procedure, abridged: (§2)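 Measured: ATP luminescence (CellTiter-Glo) 10 min after reagent addition, following 48 h drug treatment. Relative luciferase units converted to percent activity, with no-cell wells as full and DMSO wells as zero inhibition.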
Test [7] in a line: qHTS Screen of the MIPE 4.0 Collection Against Ewings Sarcoma (TC71) (AID 1259253; active = well fitted inhibition curve with a large enough effect; also: nearly all actives have a fitted effect of over 40% in size; also: potency is read from the fitted curve at half-maximal effect). The procedure, abridged: as §2
Test [8] is described as follows: qHTS Screen of the MIPE 4.0 Collection Against Ewings Sarcoma (EW8) (AID 1259255; active = well fitted inhibition curve with a large enough effect; also: nearly all actives have a fitted effect of over 35% in size; also: potency is read from the fitted curve at half-maximal effect;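 as to viability: 100% = DMSO-treated cells and 0% = medium-only wells without cells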). The procedure, abridged:
as §2

The nature of test [9]: qHTS profiling of the MIPE4 collection as inhibitors of Plasmodium falciparum (HB3) proliferation (AID 743347).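 Also: plate controls were DMSO vehicle wells for no effect and artemisinin wells for full effect.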 The note with it: P. falciparum HB3 in erythrocytes, SYBR Green DNA, 72 h; at 28.5 µM (top of the series) unless noted. The procedure, abridged: as §1
A short description of test [10]: qHTS assay for measurement of the activity of small molecule inhibitors on Zika virus induced Caspase-3 activity in human astrocytoma cells (AID 1224859; active = well fitted inhibition curve with a large enough effect;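 also: plate controls were ZIKV-infected untreated cells for no effect and uninfected cells for full effect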). The procedure, abridged:
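SNB-19 astrocytoma cells, 250/well, pretreated 1 h with compounds, then Zika virus at 2 FFU/cell for 6 h at 37 C; Caspase-Glo 3/7 luminescence after 30 min; percent inhibition normalised to uninfected and infected controls.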

As for `COc1ccc(S(=O)(=O)Nc2cccnc2Nc2ccc(O)cc2)cc1`, in test [1], the parasite growth remaining, % of DMSO control (lower = more inhibition) came out at 94%. In addition, in test [2], the parasite growth, % of control (lower = inhibition) amounted to 85.5%. Also, the cell viability, % of control (lower = more cytotoxic) in [3] came out at 4.34%. Also, the viability (% of control) in test [4] stood at 8.72%. Also, the Potency entry in test [5] is “inactive”. Besides, the Potency is 83.3 nM (active) in test [6], 148 nM (active) in test [7] and 93.5 nM (active) in test [8].
`OCC(O)C(O)C(O)CO` (centres undefined): the parasite growth remaining, % of DMSO control (lower = more inhibition) in test [1] came out at 105%. Also, the parasite growth, % of control (lower = inhibition) in [2] is 114%. In test [9], this compound yielded a growth, % of control of 95.9%. Also, the cell viability, % of control (lower = more cytotoxic) in [3] worked out at 59.2%. Moreover, the viability (% of control) in test [4] is 66.8%. Also, the Potency result in test [5], in test [6], in [7] and in test [8] was “inactive” in each case.
Take `CN[C@@H]1C[C@H]2O[C@@](C)([C@H]1OC)n1c3ccccc3c3c4c(c5c6ccccc6n2c5c31)C(=O)N[C@H]4O`: the parasite growth remaining, % of DMSO control (lower = more inhibition) in test [1] stood at 6.48%. Further, in test [2], the parasite growth, % of control (lower = inhibition) was 14.9%. This compound returned a growth, % of control in test [9] of 3.74%. In addition, the cell viability, % of control (lower = more cytotoxic) in test [3] is 13%. Also, the viability (% of control) in test [4] was determined as 4.51%. Also, in [5], the Potency entry is “inactive”. Besides, the Potency in [6] is 935 nM (active); in test [7] it was 209 nM (active); in [8], 418 nM (active).
In the case of `N#Cc1ccc(COC[C@H]2O[C@@H](n3c(NCc4ccc(Cl)c(Cl)c4)nc4c(N)ncnc43)[C@@H](O)[C@@H]2O)cc1`, the parasite growth remaining, % of DMSO control (lower = more inhibition) in test [1] turned out to be 48.6%. The parasite growth, % of control (lower = inhibition) in [2] is 23.2%. Also, in test [9], the growth, % of control amounted to 23.2%. For the same compound, the cell viability, % of control (lower = more cytotoxic) in test [3] came to 10.7%. For the same compound, in test [4], the viability (% of control) amounted to 3.42%. The Potency result in test [5] is “inactive”. Moreover, the Potency in test [6], in test [7] and in test [8] was 9350 nM (active) in each case.
On to `N=c1ccn2c(n1)O[C@H]1[C@@H](O)[C@@H](CO)O[C@H]12`, for which the parasite growth remaining, % of DMSO control (lower = more inhibition) in test [1] amounted to 119%. The parasite growth, % of control (lower = inhibition) in test [2] came to 83.2%. In addition, the growth, % of control in test [9] turned out to be 73.8%. In addition, the cell viability, % of control (lower = more cytotoxic) in test [3] worked out at 70.9%. In [4], the viability (% of control) is 11.2%. Further, the Potency result in test [5] was “inactive”. Besides, the Potency is 332 nM (active) in test [6], 662 nM (active) in test [7] and 1050 nM (active) in test [8].
Turning to `O=C(CCCCCCC(=O)Nc1cccnc1)NO`, in [1], the parasite growth remaining, % of DMSO control (lower = more inhibition) was 7.37%. The parasite growth, % of control (lower = inhibition) in test [2] was 7.99%. The compound further registered a growth, % of control in [9] of 4.47%. In test [3], the cell viability, % of control (lower = more cytotoxic) came to 20.5%. Besides, the viability (% of control) in test [4] turned out to be 10.1%. In addition, the Potency entry in test [5] and in [10] was “inactive” each time. The Potency in test [7] was 5260 nM (active); in test [8], 2640 nM (active).
For the compound `CCCCCCCN(CC)CCCC(O)c1ccc(NS(C)(=O)=O)cc1` (centres undefined), the parasite growth remaining, % of DMSO control (lower = more inhibition) in [1] came to 83.7%. Moreover, the parasite growth, % of control (lower = inhibition) in [2] stood at 72%. The compound also gave a growth, % of control in test [9] of 54%. Also, in test [3], the cell viability, % of control (lower = more cytotoxic) came out at 213%. For the same compound, the viability (% of control) in test [4] was determined as 81.4%. In addition, the Potency result in test [5], in test [6], in test [7] and in [8] was “inactive” in each case.
As to `C=CC1=C(C(=O)O)N2C(=O)[C@@H](NC(=O)C(=NO)c3csc(N)n3)[C@H]2SC1`, in test [1], the parasite growth remaining, % of DMSO control (lower = more inhibition) is 95.1%. For the same compound, in test [2], the parasite growth, % of control (lower = inhibition) came to 103%. In test [9], this compound displayed a growth, % of control of 68.4%. The cell viability, % of control (lower = more cytotoxic) in test [3] was determined as 116%. In test [4], the viability (% of control) was determined as 105%. The Potency entry in test [5], in test [6], in test [7] and in test [8] was “inactive” each time.
Turning to `Nc1nc(N)c2nc(-c3cccc(O)c3)c(-c3cccc(O)c3)nc2n1`, the parasite growth remaining, % of DMSO control (lower = more inhibition) in test [1] is 10.5%. In addition, in test [2], the parasite growth, % of control (lower = inhibition) was found to be 26.2%. For the same compound, in test [9], the growth, % of control amounted to 11%. In addition, the cell viability, % of control (lower = more cytotoxic) in test [3] was determined as 15.8%. In addition, in [4], the viability (% of control) came out at 5.3%. In [5], the Potency entry is “inactive”. The values for the Potency in [6], in test [7] and in test [8] were 23500 nM (active), 20900 nM (active) and 23500 nM (active), respectively.
Regarding `N#CC(=C(N)Sc1ccc(N)cc1)c1ccccc1C(F)(F)F`, in test [1], the parasite growth remaining, % of DMSO control (lower = more inhibition) is 69.5%. Also, the parasite growth, % of control (lower = inhibition) in test [2] amounted to 33.9%. In addition, the growth, % of control in test [9] came out at 7.78%. The cell viability, % of control (lower = more cytotoxic) in test [3] came out at 7.44%. Further, the viability (% of control) in test [4] worked out at 57.2%. Also, the Potency result in test [5] is “inactive”. The Potency in test [6] was 5900 nM (active); in test [7] it was 10500 nM (active); in test [8] it was 3320 nM (active).

The values are drawn from PubChem BioAssay (NCATS).
